According to PubChem BioAssay AID1159580 (chemical genetic matrix, 2015):
About 2,000 (36%) of roughly 5,500 compounds were called active. Another 18% or so got no clear call; they are omitted. Rule as the data show it: active = normalized growth mostly below about 0.91 (no sharp cut-off); inconclusive = no clear call, values can overlap the other calls; inactive = mostly above about 0.92. The list shows a part of the results.

Experiment: chemical genetic growth profiling, strain panel (AID 1159580);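 also: tested at 20 µM; growth read once vehicle control cultures reached saturation at 30 °C; 1 = growth at the plate median or of vehicle wells; lower values mean less growth of the strain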
Settings: S. cerevisiae deletion strains, growth OD

Measured: normalized growth

CC(=O)OC1CC(OC(C)=O)C2(C)C(CC(OC(C)=O)C3(C)C2CCC2(C)C(c4ccoc4)CC4OC423)C1(C)C (stereo not drawn)
inactive: locus YBR021W, strain FUR4, hits give low values 0.998 | locus YBR229C, strain ROT2, hits give low values 1 | locus YCL029C, strain bik1, hits give low values 1 | locus YDL035C, strain GPR1, hits give low values 1.01 | locus YDL074C, strain BRE1, hits give low values 1.02 | locus YDL101C, strain DUN1, hits give low values 1.03 | locus YDL185W, strain tfp1, hits give low values 1.01 | locus YDL192W, strain arf1, hits give low values 1.01 | locus YDR101C, strain arx1, hits give low values 0.998 | locus YDR162C, strain NBP2, hits give low values 1.01 | locus YDR318W, strain mcm21, hits give low values 1 | locus YDR388W, hits give low values 1.01 | locus YDR502C, strain sam2, hits give low values 1.02 | locus YER110C, hits give low values 1.01 | locus YER155C, strain BEM2, hits give low values 1 | locus YER167W, strain BCK2, hits give low values 1.01 | locus YGL078C, strain dbp3, hits give low values 1.02 | locus YGL086W, strain mad1, hits give low values 0.997 | locus YGL248W, strain PDE1, hits give low values 1.01 | locus YGR135W, strain pre9, hits give low values 1.04 | locus YGR229C, strain SMI1, hits give low values 1.02 | locus YGR252W, strain gcn5, hits give low values 0.998 | locus YHR079C, strain IRE1 (second series), hits give low values 1.01 | locus YHR094C, strain hxt1, hits give low values 1.01 | locus YHR129C, strain ARP1, hits give low values 1.02 | locus YHR200W, strain rpn10, hits give low values 1.01 | locus YIL066C, strain RNR3, hits give low values 1.01 | locus YIL073C, strain SPO22, hits give low values 1.05 | locus YIL125W, strain kgd1, hits give low values 1.01 | locus YIR030C, strain dcg1, hits give low values 1 | locus YJL095W, strain BCK1, hits give low values 1.04 | locus YJL134W, strain LCB3, hits give low values 1.01 | locus YJL168C, strain set2, hits give low values 1.01 | locus YJL187C, strain SWE1 (second series), hits give low values 1.02 | locus YJR043C, strain POL32, hits give low values 0.981 | locus YKL009W, strain mrt4, hits give low values 0.984 | locus YKL068W, hits give low values 1 | locus YKL085W, strain MDH1 (second series), hits give low values 1.01 | locus YKL085W, strain MDH1, hits give low values 1.01 | locus YKR001C, strain vps1, hits give low values 1 | locus YLR039C, strain RIC1, hits give low values 1.01 | locus YLR058C, strain SHM2, hits give low values 1.01 | locus YLR102C, strain apc9, hits give low values 1.01 | locus YLR262C, strain YPT6, hits give low values 0.927 | locus YLR268W, strain sec22, hits give low values 0.994 | locus YLR330W, strain CHS5, hits give low values 1.02 | locus YLR342W, strain FKS1 (second series), hits give low values 1 | locus YLR371W, strain rom2, hits give low values 1.02 | locus YLR418C, strain cdc73, hits give low values 1.02 | locus YML016C, strain PPZ1, hits give low values 1.01 | locus YML032C, strain rad52, hits give low values 1.01 | locus YML124C, strain tub3, hits give low values 1 | locus YMR078C, strain ctf18, hits give low values 1.01 | locus YMR223W, strain ubp8, hits give low values 1.01 | locus YMR263W, strain SAP30, hits give low values 1.02 | locus YMR307W, strain GAS1, hits give low values 1.01 | locus YNL067W, strain RPL9B, hits give low values 1.03 | locus YNL153C, strain GIM3, hits give low values 1.03 | locus YNL233W, strain BNI4, hits give low values 0.986 | locus YNL250W, strain rad50, hits give low values 1.01 | locus YNL271C, strain bni1, hits give low values 0.998 | locus YNL298W, strain CLA4, hits give low values 1.02 | locus YNL307C, strain MCK1, hits give low values 1.02 | locus YNR052C, strain pop2, hits give low values 1.01 | locus YOL012C, strain htz1 0.881 | locus YOL147C, strain pex11, hits give low values 0.996 | locus YOR061W, strain CKA2, hits give low values 1 | locus YOR069W, strain VPS5, hits give low values 1.01 | locus YOR136W, strain idh2, hits give low values 1 | locus YOR144C, strain elg1, hits give low values 0.999 | locus YOR184W, strain ser1, hits give low values 0.982 | locus YOR316C, strain cot1, hits give low values 1.01 | locus YPL241C, strain CIN2, hits give low values 1.01 | locus YPR119W, strain clb2, hits give low values 1 | locus YPR141C, strain kar3, hits give low values 1.02 | locus YPR163C, strain tif3, hits give low values 1.01 | locus YPR167C, strain met16, hits give low values 1.01 | strain wtn01, hits give low values 0.997
